These results are taken from the supplement of paper PMC13094657.

Counter-ions that a name gives are not always drawn. ± gives the standard deviation of the averaged measurements.

The test system of experiment [1] is MDA-MB-231. Nature of the experiment: cell viability relative to vehicle unstimulated control (fraction); higher = more viable cells. The following applies: pre-treatment time: 18 h then 24 h IFNg/TNF.
Experiment [2] relates to MDA-MB-231. As to the kind of experiment: kynurenine production, fold change vs DMSO IFNg/TNF control; higher = more kynurenine produced (less inhibition). The following applies: pre-treatment time: 18 h then 24 h IFNg/TNF. The method in brief: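 MDA-MB-231 cells (7 × 10^4/well, 96-well plates, seeded 24 h earlier) were pre-treated 18 h with each natural product in 0.1% DMSO, then stimulated 24 h with IFNγ (1 U/ml) and TNF (6.25 ng/ml) at 37°C. Supernatant kynurenine was read at 492 nm after trichloroacetic acid and p-dimethylaminobenzaldehyde treatment, against 0–100 μM standards. Kynurenine production is the fold change over cytokine-stimulated vehicle wells on the same plate, averaged over duplicate plates in the first screening round.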
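Wherever cell viability relative to vehicle unstimulated control is given: viability of the cells left after supernatant collection, read with Deep Blue dye added for 4 h, as absorbance at 570 nm minus 600 nm.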

On to `COc1ccc2cc3[n+](cc2c1OC)CCc1cc2c(cc1-3)OCO2` [Berberine] (compound dose: 10 uM), for which the cell viability in the experiment with MDA-MB-231 [1] amounted to 0.8829 ± 0.0012. Further, the kynurenine production with MDA-MB-231 [2] came out at 0.807 ± 0.11.
For the compound `C[C@@H]1[C@H]2[C@H](O[C@@H]3O[C@H](CO)[C@@H](O)[C@H](O)[C@H]3O)OC=C(C(=O)O)[C@H]2C[C@@H]1O` [Loganic acid] (compound dose: 10 uM), the cell viability in the experiment on MDA-MB-231 [1] worked out at 0.999 ± 0.016. Moreover, the kynurenine production in the experiment on MDA-MB-231 [2] turned out to be 1.01 ± 0.16.
Taken in the same sequence, the figures for `C[C@H](CCC(=O)NCC(=O)O)[C@H]1CC[C@H]2[C@@H]3[C@H](O)C[C@@H]4C[C@H](O)CC[C@]4(C)[C@H]3CC[C@]12C` [Glycochenodeoxycholic acid (sodium salt)] (compound dose: 10 uM) were 0.956 ± 0.082 and 0.955 ± 0.14.
On to `CC(C)(O[C@@H]1O[C@H](CO)[C@@H](O)[C@H](O)[C@H]1O)[C@@H]1CC[C@](O)(CO)[C@H]2CC(=O)[C@@](C)(O)[C@@H]2C1` [Atractyloside A] (compound dose: 10 uM), for which, in the experiment on MDA-MB-231 [1], the cell viability is 0.986 ± 0.03. Further, in the experiment on MDA-MB-231 [2], the kynurenine production turned out to be 0.854 ± 0.057.
For `CC1(C)CC[C@]2(C(=O)O)CC[C@]3(C)C(=CC[C@@H]4[C@@]5(C)CC[C@H](O[C@@H]6O[C@H](C(=O)O)[C@@H](O)[C@H](O[C@@H]7OC[C@@H](O)[C@H](O)[C@H]7O)[C@H]6O)C(C)(C)[C@@H]5CC[C@]43C)[C@@H]2C1` [Momordin Ic] (compound dose: 10 uM), the cell viability in the experiment with MDA-MB-231 [1] came to 1.07 ± 0.023. Further, the kynurenine production with MDA-MB-231 [2] is 0.967 ± 0.2.
`CC(=O)OC1CCC2(C)C(CCC3(C)C2CC=C2C4C(C)C(C)CCC4(C(=O)O)CCC23C)C1(C)C` (stereo not drawn) [Ursolic acid acetate] (compound dose: 10 uM): in the experiment with MDA-MB-231 [1], the cell viability stood at 1.11 ± 0.14. In the experiment on MDA-MB-231 [2], the kynurenine production was found to be 0.771 ± 0.053.
For the compound `C[C@H]1[C@H](C)CC[C@]2(C(=O)O[C@@H]3O[C@H](CO[C@@H]4O[C@H](CO)[C@@H](O[C@@H]5O[C@H](C)[C@H](O)[C@@H](O)[C@H]5O)[C@H](O)[C@H]4O)[C@@H](O)[C@H](O)[C@H]3O)CC[C@]3(C)C(=CC[C@@H]4[C@@]5(C)C[C@@H](O)[C@H](O)[C@@](C)(CO)[C@@H]5CC[C@]43C)[C@H]12` [Asiaticoside] (compound dose: 10 uM), the cell viability in the experiment with MDA-MB-231 [1] turned out to be 0.831 ± 0.1. Besides, the kynurenine production with MDA-MB-231 [2] is 0.85 ± 0.17.
As for `C=CC(C)(O)CCC=C(C)CCC=C(C)C` (mixture of isomers) [Nerolidol] (compound dose: 10 uM), the cell viability in the experiment with MDA-MB-231 [1] turned out to be 1.01 ± 0.043. Further, the kynurenine production with MDA-MB-231 [2] came out at 0.798 ± 0.2.
The like results for `CC(C)=C/C=C1\O[C@@H]2CC(C)=CC(=O)[C@@H]2[C@]1(C)O` [Bisabolangelone] (compound dose: 10 uM) were, in that order, 0.907 ± 0.0022 and 0.711 ± 0.12.
Taken in the same sequence, the figures for `CC1=CC23C(=O)C(C=C4COC(C)(C)OC4C2(O)C1O)C1C(CC3C)C1(C)C` (stereo not drawn) [Ingenol-5,20-acetonide] (compound dose: 10 uM) were 0.948 ± 0.042 and 1.07 ± 0.082.
In the case of `C=C1[C@@H]2CC[C@@H]3[C@](C2)(C(=O)[C@@H](O)[C@@H]2C(C)(C)[C@H]4CC(=O)[C@@]32CO4)[C@@H]1OC(C)=O` [Maoecrystal A] (compound dose: 10 uM), in the experiment with MDA-MB-231 [1], the cell viability worked out at 0.9322 ± 0.0011. Further, the kynurenine production with MDA-MB-231 [2] was found to be 0.8659 ± 0.0031.
For `C[C@H]1[C@H](C)CC[C@]2(C(=O)O)CC[C@]3(C)C(=CC[C@@H]4[C@@]5(C)C[C@@H](O)[C@H](O)[C@@](C)(CO)[C@@H]5[C@H](O)C[C@]43C)[C@H]12` [Madecassic acid] (compound dose: 10 uM), the cell viability with MDA-MB-231 [1] is 0.899 ± 0.14. Moreover, the kynurenine production with MDA-MB-231 [2] amounted to 0.839 ± 0.093.
Taken in the same sequence, the figures for `C[C@@H]1CC[C@@]2(OC1)O[C@H]1C[C@H]3[C@@H]4CC=C5C[C@@H](O[C@@H]6O[C@H](CO)[C@@H](O)[C@H](O[C@@H]7O[C@H](CO)[C@@H](O)[C@H](O)[C@H]7O)[C@H]6O[C@@H]6O[C@@H](C)[C@H](O)[C@@H](O)[C@H]6O)CC[C@]5(C)[C@H]4CC[C@]3(C)[C@H]1[C@@H]2C` [Gracillin] (compound dose: 10 uM) were 0.0777 ± 0.08 and 0.202 ± 0.016.
Regarding `CC(=O)OCC1=C[C@H]2[C@@H]3C(C)(C)[C@]3(OC(C)=O)[C@H](OC(C)=O)[C@@H](C)[C@]2(O)[C@@H]2C=C(C)C(=O)[C@@]2(O)C1` [Phorbol 12,13,20-triacetate] (compound dose: 10 uM), the cell viability with MDA-MB-231 [1] is 0.868 ± 0.26. Besides, in the experiment with MDA-MB-231 [2], the kynurenine production came to 0.8 ± 0.1.
The like results for `C[C@H]1O[C@@H](O[C@H]2CC[C@@]3(C)[C@@H](CC[C@]4(C)[C@@H]3C=CC3=C5CC(C)(C)CC[C@]5(CO)[C@@H](O)C[C@]34C)[C@]2(C)CO)[C@H](O[C@@H]2O[C@H](CO)[C@@H](O)[C@H](O)[C@H]2O)[C@@H](O[C@@H]2O[C@H](CO)[C@@H](O)[C@H](O)[C@H]2O)[C@H]1O` [Buddlejasaponin IVb] (compound dose: 10 uM) were, in that order, 1.07 ± 0.067 and 1.34 ± 0.071.
With `CC1(C)CC[C@]2(C(=O)O[C@@H]3O[C@H](CO)[C@@H](O)[C@H](O)[C@H]3O)CC[C@]3(C)C(=CC[C@@H]4[C@@]5(C)CC[C@H](O[C@@H]6O[C@H](CO)[C@@H](O)[C@H](O[C@@H]7O[C@H](CO)[C@@H](O)[C@H](O)[C@H]7O)[C@H]6O[C@@H]6O[C@H](CO)[C@@H](O)[C@H](O)[C@H]6O)[C@@](C)(CO)[C@@H]5CC[C@]43C)[C@@H]2C1` [Araloside VII] (compound dose: 10 uM), the cell viability in the experiment on MDA-MB-231 [1] was found to be 0.941 ± 0.026. In the experiment on MDA-MB-231 [2], the kynurenine production is 0.825 ± 0.13.
As for `C/C=C(/C)C(=O)O[C@H]1C(C)=C[C@]23C(=O)[C@@H](C=C(CO)[C@@H](O)[C@]12O)[C@H]1[C@@H](C[C@H]3C)C1(C)C` [Ingenol Mebutate] (compound dose: 10 uM), in the experiment on MDA-MB-231 [1], the cell viability stood at 1.01 ± 0.026. Further, the kynurenine production in the experiment with MDA-MB-231 [2] is 0.691 ± 0.18.
Take `CC1OC(OC2C(OC3CCC4(C)C(CCC5(C)C4CC=C4C6CC(C)(C)CCC6(C(=O)OC6OC(COC7OC(CO)C(O)C(O)C7O)C(O)C(O)C6O)CCC45C)C3(C)CO)OCC(O)C2O)C(O)C(O)C1O` (stereo not drawn) [Dipsacoside B] (compound dose: 10 uM): in the experiment on MDA-MB-231 [1], the cell viability was found to be 0.976 ± 0.042. In addition, the kynurenine production with MDA-MB-231 [2] worked out at 0.861 ± 0.32.
For `O=c1c(-c2ccc(O)cc2)coc2c([C@@H]3O[C@H](CO)[C@@H](O)[C@H](O)[C@H]3O)c(O)ccc12` [Puerarin] (compound dose: 10 uM), the cell viability in the experiment with MDA-MB-231 [1] was found to be 0.944 ± 0.027. The kynurenine production in the experiment with MDA-MB-231 [2] is 0.927 ± 0.033.
The like results for `Cc1coc2c1C(=O)C(=O)c1c-2ccc2c(C)cccc12` [Tanshinone I] (compound dose: 2 uM) were, in that order, 0.921 ± 0.029 and 0.643 ± 0.14.
Take `CCCCCC(=O)O[C@@H]1[C@@H](C)[C@@]2(O)[C@@H](C=C(CO)C[C@]3(O)C(=O)C(C)=C[C@@H]23)[C@@H]2C(C)(C)[C@]12OC(=O)CCCCC` [Phorbol 12, 13-Dihexanoate] (compound dose: 10 uM): in the experiment with MDA-MB-231 [1], the cell viability is 1.05 ± 0.076. Besides, the kynurenine production with MDA-MB-231 [2] was determined as 0.896 ± 0.056.
`CC(C)=CCC[C@](C)(O[C@@H]1O[C@H](CO)[C@@H](O)[C@H](O)[C@H]1O)[C@H]1CC[C@]2(C)[C@@H]1[C@H](O)C[C@@H]1[C@@]3(C)CC[C@H](O)C(C)(C)[C@@H]3[C@@H](O[C@@H]3O[C@H](CO)[C@@H](O)[C@H](O)[C@H]3O)C[C@]12C` [Ginsenoside Rg1] (compound dose: 10 uM): the cell viability in the experiment with MDA-MB-231 [1] was 0.975 ± 0.025. In addition, the kynurenine production in the experiment with MDA-MB-231 [2] turned out to be 0.782 ± 0.22.
Taken in the same sequence, the figures for `C=C1CC[C@H]2[C@@H](/C=C(\C)C(=O)[C@@]3(OC(C)=O)C[C@H](C)[C@H](OC(=O)c4cccnc4)[C@@H]3[C@H]1OC(C)=O)C2(C)C` [Euphorbia factor L8] (compound dose: 10 uM) were 1.1 ± 0.075 and 0.89 ± 0.083.
In the case of `CC1(C)CC[C@]2(C(=O)O)CC[C@]3(C)C(=CC[C@@H]4[C@@]5(C)CC[C@H](O)C(C)(C)[C@@H]5CC[C@]43C)[C@@H]2C1` [Oleanolic Acid] (compound dose: 10 uM), the cell viability in the experiment with MDA-MB-231 [1] is 0.984 ± 0.035. Also, in the experiment on MDA-MB-231 [2], the kynurenine production was found to be 0.778 ± 0.07.
